Measured values: PubChem BioAssay AID977607 (Broad Institute, 2014)
The campaign covered roughly 1,500 compounds. About 460 (31%) were called active. Another 1% or so got no clear call; they are omitted. The list is a sample of the results. Results with a measured potency or affinity are listed apart. A number with no mark means an inactive call.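 Rule for the calls: active = curve reaches 40% activation over neutral controls at an AC40 no higher than the top valid tested concentration; inconclusive = no clear call, values can overlap the other calls; inactive = signal moving opposite to the expected increase, and the rest.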

Experiment: GLuc-reported insulin release enhancers, glucose-stimulated beta cells – cell-based, INS-1E, Gaussia luciferase, luminescence, cherry-pick, set 2, dose response (AID 977607);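 note: 0% = median of the plate neutral control wells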
Settings: INS-1E GLuc insulin secretion reporter, 2-3 h, stronger effect = higher value; at 35 µM, 100% = signal doubled over neutral wells unless noted
For `Cc1ccc(NCc2cccc(B(O)O)c2)cc1`, the max activation was -34.5%. With `Cc1cccc(NCc2ccccc2)c1` the max activation was -18.2% [at 0.0016 µM, 100% = signal doubled over neutral wells]. For `COc1ccc(/C=N/Nc2nc(-c3ccc(Cl)cc3)cc(C(F)(F)F)n2)c(OC)c1`, the max activation was 30.4%. For `S=C(NCc1ccccc1)Nc1ccc2cn[nH]c2c1`, the max activation was -24.4% [at 0.046 µM, 100% = signal doubled over neutral wells]. With `COc1ccccc1C(=O)N/N=C(\C)CC(=O)Nc1ccc2c(c1)OCCO2` the max activation was 15.2% [at 0.005 µM, 100% = signal doubled over neutral wells]. With `CC(Oc1ccccc1Cl)C(=O)Nc1ccc(S(=O)(=O)Nc2nccs2)cc1` (stereo not given) the max activation was -19.7% [at 0.135 µM, 100% = signal doubled over neutral wells]. With `CCOc1ncccc1C(=O)NNC(=O)c1ccccc1-n1cccc1` the max activation was -7.28% [at 3.8 µM, 100% = signal doubled over neutral wells]. In the case of `CCOc1ncccc1C(=O)NCc1ccc(C)cc1`, the max activation is reported as -15% [at 0.046 µM, 100% = signal doubled over neutral wells]. With `CCOc1ncccc1C(=O)Nc1cccc(S(=O)(=O)NC2=NCCC2)c1` the max activation was -12.4% [at 0.135 µM, 100% = signal doubled over neutral wells]. For `CNC(=O)c1cc(C(=O)c2ccccc2Br)c[nH]1`, the max activation was 25.1% [at 0.135 µM, 100% = signal doubled over neutral wells]. For `COC(=O)CN(c1cccc(C)c1)S(=O)(=O)c1ccccc1`, the max activation was 23.2% [at 0.42 µM, 100% = signal doubled over neutral wells]. In the case of `O=C(Nc1ccc(F)cc1)N1CCCCN2[C@@H](CO)[C@@H](c3ccc(C#Cc4ccccc4)cc3)[C@@H]2C1`, the max activation is reported as 21.6% [at 0.0016 µM, 100% = signal doubled over neutral wells]. With `CCN(CC(=O)Nc1ccccc1OC)C(=O)C1CCCC1` the max activation was -15.2% [at 3.8 µM, 100% = signal doubled over neutral wells]. For `O=C1CC(NS(=O)(=O)c2cccs2)CN1c1cccc(F)c1` (stereo not given), the max activation was -15.9% [at 11 µM, 100% = signal doubled over neutral wells]. With `C=CCNC(=O)COc1coc(CN2CCN(C(=O)c3ccco3)CC2)cc1=O` the max activation was -8.4% [at 0.046 µM, 100% = signal doubled over neutral wells]. For `CCn1ncc2c1C(=O)NC1c3ccccc3C(=O)N21` (stereo not given), the max activation was -17.7% [at 0.0016 µM, 100% = signal doubled over neutral wells]. With `c1ccc2nc3c(nc2c1)c1ccccc1n3CCN1CCOCC1` the max activation was -14.9% [at 0.005 µM, 100% = signal doubled over neutral wells]. In the case of `CC(=O)Nc1nc(C)nc(-c2ccccc2OC(C)=O)n1`, the max activation is reported as -19.4% [at 0.046 µM, 100% = signal doubled over neutral wells]. For `O=c1c2ccccc2nc(-c2ccco2)n1/N=C/c1ccco1`, the max activation was -20.6% [at 0.0016 µM, 100% = signal doubled over neutral wells]. With `O=c1c2ccccc2nc(-c2ccco2)n1Cc1ccccc1` the max activation was -18.2% [at 0.046 µM, 100% = signal doubled over neutral wells]. With `CSc1ncccc1C(=O)NCCc1ccccc1F` the max activation was 23.1% [at 3.8 µM, 100% = signal doubled over neutral wells]. With `COCCOc1ccc(C(F)(F)F)cc1NC(=O)c1ccccc1F` the max activation was -23.9% [at 3.8 µM, 100% = signal doubled over neutral wells]. For `O=C(NCCCNc1ccnc2cc(Cl)ccc12)c1ccccc1F`, the max activation was -28.3%. With `O=S(=O)(c1cccs1)N1CN(C2CCCCC2)c2nc3ccccc3nc21` the max activation was -12.2%. With `Cc1ccc(S(=O)(=O)N(CC(=O)Nc2ccc(C)cc2C)C(=O)N2CCN(C)CC2)cc1` the max activation was 42% [at 0.046 µM, 100% = signal doubled over neutral wells]. With `Cc1ccc(OCC(=O)NNC(=O)CCC(=O)Nc2ccc(C)cc2C)cc1` the max activation was -27.6% [at 3.8 µM, 100% = signal doubled over neutral wells]. In the case of `CC(=O)N1CCN(C(=O)COC(=O)c2ccc(S(C)(=O)=O)cc2)CC1`, the max activation is reported as 25.9%. In the case of `CCC(=O)Nc1nnc(Sc2ccc(N(C)C)cc2)s1`, the max activation is reported as -22.3% [at 0.046 µM, 100% = signal doubled over neutral wells]. With `CCSc1nnc(NC(=O)c2csc(C)c2)s1` the max activation was -21.3% [at 0.0016 µM, 100% = signal doubled over neutral wells]. With `CCC(CC)NC(=O)CN1CCN(S(=O)(=O)c2cccs2)CC1` the max activation was -15.7% [at 3.8 µM, 100% = signal doubled over neutral wells]. In the case of `Cc1nnc2c(NCCC(C)C)nc3ccccc3n12`, the max activation is reported as -15%. With `CC1(C)Cc2c(cnn2-c2ccccc2)C(NC(=O)CCN2CCCC2=O)C1` (stereo not given) the max activation was -18.4%. For `Cc1ccc(-n2ncc3c2CC(C)(C)CC3NC(=O)CCCN2CCCC2=O)cc1` (stereo not given), the max activation was -26.8% [at 0.046 µM, 100% = signal doubled over neutral wells]. In the case of `CCn1nc(NC(=O)c2ccco2)c2cc3ccccc3nc21`, the max activation is reported as 61.7% [at 11 µM, 100% = signal doubled over neutral wells]. In the case of `CCCn1nc(NC(=O)c2ccco2)c2cc3ccccc3nc21`, the max activation is reported as -15.7% [at 0.0016 µM, 100% = signal doubled over neutral wells].
